This excerpt belongs to a sample that is enriched for hits.
Cruzain inh Det: cruzain (T. cruzi) inhibition with detergent. 0.43% of 200,000 active. purified cruzain, Z-FR-AMC fluorescence, 0.01% Triton. AID 1478. Potency, µM, hits mostly inhibitors. P25779; also: nearly all actives have a fitted effect of over 40% in size
Target sequence (P25779 123-467 limits assumed): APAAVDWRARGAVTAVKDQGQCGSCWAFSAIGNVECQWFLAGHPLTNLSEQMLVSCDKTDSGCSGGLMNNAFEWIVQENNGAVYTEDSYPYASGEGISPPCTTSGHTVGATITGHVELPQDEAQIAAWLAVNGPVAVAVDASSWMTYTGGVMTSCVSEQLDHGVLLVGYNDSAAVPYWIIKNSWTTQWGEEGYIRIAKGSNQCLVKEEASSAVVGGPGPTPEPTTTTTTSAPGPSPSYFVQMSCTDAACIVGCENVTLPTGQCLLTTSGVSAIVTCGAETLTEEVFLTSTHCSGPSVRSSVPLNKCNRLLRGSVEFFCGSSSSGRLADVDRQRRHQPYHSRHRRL
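Purified cruzain (1.5 nM final) was preincubated with compounds for 15 min at room temperature in 100 mM sodium acetate pH 5.5, 5 mM DTT, 0.01% Triton X-100. Reaction started with 2 uM Z-FR-AMC; AMC fluorescence change over 60 s gave activity.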
NS1 function inh: blocks influenza NS1 protein function; Potency, µM (doses to about 46.1 µM); 0.4% of 270,000 active; calls by dose curve; also: actives are rising curves; nearly all actives have a fitted effect of over 50% in size
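S. cerevisiae expressing influenza A NS1, grown in glucose, washed, then diluted 1:100 into pH 6.0 -URA galactose medium with 23 nl compound. Growth recovery read as OD600; NS1-free strain serves as control.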
Cruzain inh noDet: cruzain (T. cruzi) inhibition without detergent; P25779; purified cruzain, Z-FR-AMC fluorescence, no detergent; Potency, µM, hits mostly inhibitors; 2.3% of 200,000 active; also: nearly all actives have a fitted effect of over 40% in size
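Detergent-free condition (0.00005% Triton X-100) in acetate buffer pH 5.5 with DTT. 1.5 nM enzyme and compound were pre-mixed 15 min, then 2 uM Z-FR-AMC substrate added; reaction progress from fluorescence change between first and third reads (60 s).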
Of the large screens only hits and unclear results are named; the others gave an inactive call. Unless noted, calls follow the shape of the dose curve; as a rule, active = well fitted curve in the direction sought with a large enough effect; inconclusive = small, poorly fitted or top-dose-only effect, or another doubt; inactive = no such curve, though single readings can be large; an effect the other way counts as inactive or inconclusive.

COc1cc2oc(=O)c3c4c(cc5ccc(c1CCN(C)C)c2c53)OCO4	none (no result: NS1 function inh)
O=C(Nc1nc2ccc([N+](=O)[O-])cc2s1)c1c(F)cccc1F	none (no result: Cruzain inh Det, Cruzain inh noDet)
COc1ccccc1CNC(=O)c1ccc2c(c1)N(Cc1ccc(C)cc1)CCS2	Cruzain inh noDet inconclusive (no result: NS1 function inh)
O=C(Nc1cccc(Cl)c1Cl)C1CC(=O)N(c2ccc(Br)cc2)C1 (stereo not drawn)	Cruzain inh noDet 25.1µM
Cc1cc(C(=O)NCC(=O)OCC(=O)Nc2ccc(OC(F)F)cc2)ccc1[N+](=O)[O-]	Cruzain inh Det 11µM, Cruzain inh noDet 10µM
Cc1csc(/N=C/c2ccc([N+](=O)[O-])cc2)n1	Cruzain inh noDet 20µM
Cc1ccc(N2CC(C(=O)Nc3nnc(SCC(=O)Nc4cc(C)on4)s3)CC2=O)cc1 (stereo not drawn)	Cruzain inh noDet 7.9µM
O=C(CN1CCN(c2ccccc2)CC1)Nc1ccccc1Cl	none (no result: Cruzain inh Det, Cruzain inh noDet)
Cc1cc(NC(=O)c2cc(-c3ccccc3C)nc3ccccc23)no1	none
Cn1c(-c2cccc(OCc3ccccc3)c2)nc2c1c(=O)[nH]c(=O)n2Cc1ccccc1	Cruzain inh noDet 7.94µM
CC(C)(C)OC(=O)N1CCC(N2CCN(Cc3ccccc3)C(=O)C2=O)CC1	none (no result: NS1 function inh)
COc1ccc(/C=C\c2onc(C)c2S(=O)(=O)N2CCC(C(=O)Nc3ccccc3OC)CC2)cc1	Cruzain inh noDet inconclusive (no result: NS1 function inh)
Cc1ccc(CN(Cc2ccco2)C(=O)c2oc3ccc(C)cc3c2C)cc1	Cruzain inh noDet inconclusive (no result: NS1 function inh)
Cn1c(=O)c2cc(S(=O)(=O)NC(Cc3ccccc3)C(=O)NCc3ccco3)ccc2n(C)c1=O (stereo not drawn)	Cruzain inh Det 20µM, Cruzain inh noDet 16µM
O=C(Nc1cccc(Cl)c1)c1c(O)c2c(n(Cc3ccco3)c1=O)CCCC2	NS1 function inh inconclusive, Cruzain inh noDet 7.94µM
CCN(CC)CCCn1c(-c2ccccc2)nc2c(NCCOC)nc(C)nc21	none (no result: NS1 function inh)
Cc1cc2c(=O)n(Cc3ccco3)c(SCC(=O)c3ccc(Cl)s3)nc2s1	Cruzain inh noDet 25µM
COc1ccc2c(c1)O[C@@H](c1ccc3c(c1)OCO3)[C@H](OC(=O)NCc1ccc3c(c1)OCO3)C2=O	none (no result: NS1 function inh)
COc1ccc(-c2nc(-c3ccccc3)oc2NC(C)C)cc1	none (no result: NS1 function inh)
O=C(COC(=O)CNC(=O)c1ccc(Cl)cc1)Nc1ncc(C(F)(F)F)cc1Cl	Cruzain inh Det 7.9µM, Cruzain inh noDet 4µM
Nc1nc(=O)c2[nH]cnc2n1O	none
CC(C)Nc1ccc(Nc2ccccc2)cc1	Cruzain inh noDet 31.6µM (no result: NS1 function inh)
Cc1c(NC(=O)c2ccc(-c3cccc([N+](=O)[O-])c3)o2)cccc1-c1nc2cc(Cl)ccc2o1	Cruzain inh noDet 3.2µM (no result: NS1 function inh)
Cc1cc2nc3[nH]c4c(Cl)cc(Cl)cc4c3nc2cc1C	none
Cc1ccc(N=C2C(=S)N(c3ccc(C)cc3)C(=N)N2/N=C/c2ccc(Cl)cc2)cc1	Cruzain inh noDet 3.16µM
Cc1c(Cc2ccccc2)c(=O)oc2c(C)c(OCC(=O)NCC3CCC(C(=O)O)CC3)ccc12 (stereo not drawn)	none (no result: Cruzain inh Det, Cruzain inh noDet)
O=C(Nc1nnc(-c2ccc3c(c2)OCCO3)o1)c1ccc(Cc2ccccc2)cc1	Cruzain inh noDet 13µM
Cc1c(C(=O)OCc2nc3scc(-c4ccccc4)c3c(=O)[nH]2)cccc1[N+](=O)[O-]	Cruzain inh noDet inconclusive
Cc1ccc(Nc2nc(N)c3ccccc3n2)cc1Cl	none (no result: Cruzain inh Det, Cruzain inh noDet)
Cc1cccc(-n2c(/C=C/c3ccccc3O)nc3ccccc3c2=O)c1	Cruzain inh noDet inconclusive (no result: NS1 function inh)
CCNc1ncc2ncc(=O)n(Cc3ccc(F)cc3)c2n1	Cruzain inh Det inconclusive (no result: NS1 function inh)
C[Si](C)(C)Cl	none (no result: NS1 function inh)
COc1cc2c(C#N)c(N3CCc4ccccc4C3)nc(N)c2c(N)n1	Cruzain inh noDet 13µM
Cc1cc(C(=O)NCC(=O)OCC(=O)N2CCCCCC2)ccc1[N+](=O)[O-]	Cruzain inh Det 14µM, Cruzain inh noDet 16µM
COCCCNC(=O)c1cc2cc(S(=O)(=O)N3CCCCC3)ccc2n1C	none (no result: NS1 function inh)
O=C(N/N=C/c1cn(-c2ccccc2)nc1-c1cccs1)c1ccc(Cl)cc1	Cruzain inh noDet 13µM
CCCn1c(-c2ccc(F)cc2)nc2c(NCCN(C)C)nc(C)nc21	none (no result: NS1 function inh)
CCOc1ccc(S(=O)(=O)c2cn(Cc3cc(C)ccc3C)c3ccc(OCC)cc3c2=O)cc1	Cruzain inh noDet 16µM (no result: NS1 function inh)
O=C(Cc1ccccc1)Nc1ccc(N2CCCC2)cc1	Cruzain inh Det inconclusive, Cruzain inh noDet 13µM
COC(=O)N1[C@H](C)C=C[C@]1(Cc1ccccc1)C(=O)NCc1ccc(N(C)C)cc1	none (no result: NS1 function inh)
COc1cccc(NC(=O)c2cc3c(=O)n(C)c4ccccc4c3n2C)c1	Cruzain inh noDet inconclusive (no result: NS1 function inh)
O=c1oc2ccccc2cc1-c1nc(-c2cccc(Cl)c2)cs1	none (no result: NS1 function inh)
COC(=O)CSc1nc2c(c(-c3ccc(O)cc3)c1C#N)CCCC2	none (no result: Cruzain inh Det, Cruzain inh noDet)
CC(C)c1noc(-c2ccccc2OCC(=O)Nc2cccc([N+](=O)[O-])c2)n1	none (no result: NS1 function inh)
COc1ccc(CNC(=O)CCCCCn2c(=O)[nH]c3ccccc3c2=O)cc1	none (no result: NS1 function inh)
CCc1cc2c(cc3c(=O)n(CC(=O)NCCc4ccc(OC)cc4OC)nc(CC)n32)s1	none (no result: NS1 function inh)
CCOCCCNC(=O)C1CCCN(Cc2nc(-c3ccc(CC)cc3)oc2C)C1 (stereo not drawn)	none (no result: NS1 function inh)
CC(C)(C)OC(=O)N[C@@H](Cc1ccccc1)c1nnc(S(=O)(=O)Cc2ccccc2)o1	Cruzain inh Det 15.8µM, Cruzain inh noDet 31.6µM
COCCn1c(=N)c(C(=O)NCCc2ccc(OC)cc2)cc2c(=O)n3cccc(C)c3nc21	none
Cc1ccc(CN(Cc2ccco2)C(=O)c2oc3c(C)c(C)ccc3c2C)cc1	Cruzain inh noDet 25.1µM (no result: NS1 function inh)
O=C1S/C(=C/c2ccccc2)C(=O)N1CC(O)Cn1c2ccccc2c2ccccc21 (stereo not drawn)	none
Cc1cc(O)c(NC(=S)NC(=O)c2ccc(-c3ccc(Cl)cc3)o2)cc1C	Cruzain inh noDet 16µM
COc1cccc(C(=O)COc2ccc3c(C)c(Cc4ccccc4)c(=O)oc3c2C)c1	Cruzain inh noDet inconclusive
CSCCC(NC=O)C(=O)NC(CC(C)C)C(=O)NC(Cc1ccccc1)C(=O)O (stereo not drawn)	none (no result: NS1 function inh)
CC1=CC(C)(C)Nc2ccc(OC(=O)CCN3C(=O)c4ccccc4C3=O)cc21	none
Cc1ccc2c(c1)c1c3n2CCN(C=O)C3CCC1 (stereo not drawn)	none (no result: Cruzain inh Det, Cruzain inh noDet)
COc1ccc(OC)c(NC(=O)CC2SC(=Nc3ccccc3)N(CCc3ccccn3)C2=O)c1 (stereo not drawn)	Cruzain inh noDet inconclusive
COC(=O)c1cc2sc(Cl)cc2n1CC(=O)Nc1cc(OC)cc(OC)c1	none (no result: NS1 function inh)
CCCn1cc(S(=O)(=O)c2ccc(OCC)cc2)c(=O)c2cc(C)ccc21	none (no result: NS1 function inh)
CC(C)[C@@H](CC(=O)N[C@@H]1CCNC[C@H]1C(=O)N[C@H](CC(=O)N[C@@H](CCC(=O)O)CC(=O)O)Cc1c[nH]c2ccccc12)NC(=O)C[C@H](CO)NC(=O)[C@@H]1CNCC[C@H]1N	none (no result: NS1 function inh)
COc1ccccc1C(=O)NC(=S)NNC(=O)c1sc2ccccc2c1Cl	Cruzain inh noDet 2.51µM
c1nc(NCCc2cnc[nH]2)c2[nH]cnc2n1	none
COc1ccc([C@H]2c3cc(OC)c(OC)cc3C[C@@H](C)[C@@H]2C)cc1OC	Cruzain inh noDet inconclusive (no result: NS1 function inh)
c1ccc(Nc2ccccc2)cc1	none (no result: NS1 function inh)
NC(N)=NC(N)=Nc1c(F)c(F)c(F)c(F)c1F	none
